Records with an inconclusive call do not appear. Where a call stands in place of a potency, no number is given. Unmarked numbers belong to inactive results. Calls of active or inactive are those of the source. Calls follow the shape of the dose curve; as a rule, active = well fitted inhibition curve with a large enough effect; inconclusive = small, poorly fitted or top-dose-only effect; inactive = no such curve, though single readings can be large or run the other way.

In this experiment the target is Retinaldehyde dehydrogenase 3 (Homo sapiens) (UniProt P47895). Description: qHTS for Inhibitors of the Aldehyde Dehydrogenase Family (ALDH1A3) Primary screen (AID 2061315). Particulars: ALDH inhibition qHTS; series mostly up to 56 µM. On the technique in general: In qHTS, concentration-response curves come from the screen itself.
Turning to `CCN(CCO)CCCC(C)Nc1ccnc2cc(Cl)ccc12` (stereo not given), the activity change, negative = inhibition is 5.26% [at 5.59 µM]. Consider `CCCCc1oc2ccc(NS(C)(=O)=O)cc2c1C(=O)c1ccc(OCCCN(CCCC)CCCC)cc1`, for which the Potency entry is “inactive”. With `Cn1cncc1C(N)(c1ccc(Cl)cc1)c1ccc2c(c1)c(-c1cccc(Cl)c1)cc(=O)n2C` (stereo not given), the Potency entry is “inactive”.

On to `CC(C)(C)c1cc(C(=O)O)c(NC(=O)Nc2ccc3[nH]ncc3c2)s1`, for which the Potency entry was “inactive”. For `O=C(c1cc(Cc2n[nH]c(=O)c3ccccc23)ccc1F)N1CCN(C(=O)C2CC2)CC1`, the Potency result is “inactive”.

As for `CCC(CC)C(c1ccc(Nc2nc3ccccc3s2)cc1)n1cncn1` (stereo not given), the Potency result was “inactive”. With `Cc1cc(C(=O)N2CCN(c3cccc(Cl)c3)CC2)n(-c2ccccc2)n1`, the Potency entry is “inactive”. In the case of `COc1ccc(CCC(=O)Nc2nc3ccc(Cl)cc3s2)cc1OC`, the Potency entry was “inactive”. Take `CNC(=O)c1cccc(-c2ccc3c(N4CCOC[C@@H]4C)nc(N4CCOC[C@@H]4C)nc3n2)c1`: the Potency entry is “inactive”.

Consider `Clc1cccc(-n2nnnc2NCc2ccccc2Oc2ccccn2)c1Cl`, for which the Potency result is “inactive”. With `O=C(C(c1ccccc1)c1ccccc1)N1CCN(CC(O)COc2cccc3ncccc23)CC1` (stereo not given), the Potency entry was “inactive”. Same read-out and setting: in the case of `OC[C@H]1O[C@@H](Oc2cc(O)cc(/C=C/c3ccc(O)cc3)c2)[C@H](O)[C@@H](O)[C@@H]1O` it was “inactive”; in that of `C[C@H]1CN(C[C@H](Cc2ccccc2)C(=O)NCC(=O)O)CC[C@@]1(C)c1cccc(O)c1`, “inactive”. As to `CC(C)(C)NC(=O)Nc1cccc(Nc2ncc(F)c(NC(C)(C)CO)n2)c1`, the Potency entry was “inactive”. Turning to `O=C(NCC(=O)N1CC[C@H](NC2CCC(O)(c3ccc(-c4ncccn4)cn3)CC2)C1)c1cccc(C(F)(F)F)c1` (stereo not given in full), the Potency result was “inactive”.
